# Screening data: PubChem, several laboratories
# Hits are enriched below; roughly 4% of the tested compounds scored in any of these assays.
# Mtb UGM inh = M. tuberculosis UGM enzyme inhibitors, primary screen, biochemical, fluorescence polarization, single point; purified UGM, fluorescence polarization probe displacement; AID 504406, 2011; inhibition, % at 10 µM; 0.06% of 320,000 active; UDP-galactopyranose mutase (Mycobacterium tuberculosis (strain ATCC 25618 / H37Rv)), …; in the data active = inhibition above about 10%, passing the limit was not always enough
# RecA intein inh = Mtb RecA intein splicing inhibitors, primary screen, biochemical, fluorescence, HTS; cell-free RecA intein splicing; inhibition, % (test concentration not listed); 0.75% of 290,000 active; in the data active = inhibition above about 30%;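 also: 0% = vehicle wells and 100% = reference inhibitor control wells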
# Mtb FBA inh = Mtb FBA enzyme inhibitors, primary screen, biochemical, fluorescence, strain H37Rv. Fructose-bisphosphate aldolase (Mycobacterium tuberculosis (strain ATCC 25618 / H37Rv)), …. purified M. tuberculosis FBA, fluorescence read-out. inhibition, % at 1 µM. 2.3% of 360,000 active; in the data active = inhibition above about 27%;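 also: 0% = vehicle and 100% = reference inhibitor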
# Rv3671c inh = Rv3671c serine protease inhibitors, primary screen, biochemical, fluorescence polarization, M. tuberculosis H37Rv | P9WHR9 | inhibition, % at 5.96 µM | 0.048% of 320,000 active; in the data active = inhibition above about 38%;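 also: extracellular domain of Rv3671c used as enzyme; 0% = enzyme with DMSO and 100% = no enzyme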
# Target sequence (P9WHR9 whole entry, looked up, the tested form may be a part): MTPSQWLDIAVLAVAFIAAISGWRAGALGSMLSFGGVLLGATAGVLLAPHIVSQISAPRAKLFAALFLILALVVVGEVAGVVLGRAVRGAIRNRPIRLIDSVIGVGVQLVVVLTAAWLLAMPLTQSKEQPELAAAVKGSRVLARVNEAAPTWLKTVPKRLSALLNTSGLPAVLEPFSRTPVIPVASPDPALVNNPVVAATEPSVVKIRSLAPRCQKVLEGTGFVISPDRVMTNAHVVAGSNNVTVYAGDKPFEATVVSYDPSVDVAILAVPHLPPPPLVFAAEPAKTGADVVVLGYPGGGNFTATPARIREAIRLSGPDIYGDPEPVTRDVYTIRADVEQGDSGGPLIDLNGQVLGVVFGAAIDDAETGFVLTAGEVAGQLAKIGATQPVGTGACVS
# Mtb bLac sens = beta-lactam sensitization of Mtb H37Rv, H37Rv. M. tuberculosis H37Rv growth with meropenem, percent inhibition. inhibition, % at 25 µM. 0.27% of 330,000 active; call rule not given here;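 also: growth measured after seven days incubation then overnight dye step; 0% = bacteria only wells and 100% = bacteria with antibiotic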
# GDH-TPI counter = GDH-TPI coupling enzyme inhibitors, primary screen, artefact control for M. tuberculosis FBA inhibitor project, biochemical, absorbance, full deck; GDH-TPI coupled enzyme counterscreen, NADH absorbance; inhibition, % at 4.8 µM; 1.2% of 360,000 active; AID 588335, 2011; in the data active = inhibition above about 30%;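 also: 0% = DMSO wells and 100% = wells lacking the enzyme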
# Numbers without * were called inactive; i = inactive; x = no result shown; + = active, no number.
SMILES,Mtb UGM inh,RecA intein inh,Mtb FBA inh,Rv3671c inh,Mtb bLac sens,GDH-TPI counter
CC(C)C/C(O)=C/c1nc2cc(Cl)ccc2oc1=O,-1.2,1.6,-3.2,-5.4,93.0,6.7
CCOc1ccc(Nc2oc(-c3ccc(Cl)cc3)nc2C#N)cc1,2.1,-1.8,2.3,-0.5,27.9,9.2
Cc1ccc(NC(=O)C(=O)c2cn(CC(=O)N3CCCCC3)c3ccccc23)cc1,-0.3,1.5,-2.2,-14.0,8.7,26.4
CCn1cc(/C=N/NC(=O)c2ccc(C#N)cc2F)c2ccccc21,1.2,-1.2,-2.8,10.0,-1.1,24.6
COc1ccc(C2=CC(c3ccco3)n3ncnc3N2)cc1 (centres undefined),x,x,70.8*,x,x,15.1
COc1cccc(Oc2coc3c(CN4CCOCC4)c(O)ccc3c2=O)c1,0.7,-8.6,115.4*,-4.5,-4.2,25.7
CCOc1ccc(/C=N/N(C)c2ccccc2)cc1OC,-0.4,-0.4,-0.5,4.7,92.1,32.8*
O=C(O)c1cccc(C(=O)c2cccc(C(=O)O)c2)c1,0.0,1.3,-0.9,-8.1,-5.3,1.9
Cc1ccc(C)c(NC(=O)/C(C#N)=C/c2ccc[nH]2)c1,-2.4,0.4,-2.8,-1.1,-4.9,31.3*
Cn1cccc1C(=O)OCC(=O)c1c[nH]c2ccccc12,-1.0,x,-1.2,-3.0,4.9,3.5
O=C(/C=C/c1ccco1)Nc1nnc(-c2ccco2)s1,-2.6,1.2,0.3,0.7,0.3,12.8
CC(=O)c1ccc(NS(=O)(=O)c2ccc(N/C=C/C(=O)c3ccc(F)cc3)cc2)cc1,0.4,-21.5,-2.4,-150.5,-1.7,60.8*
COc1ccccc1[C@@H]1C(c2cccc(C)c2)=NN(c2ccc(Br)cc2)[C@H]1C(=O)N1CCOC1=O,x,x,14.5,x,x,9.1
Nc1ccc(-c2nc3ccccc3[nH]2)cc1,0.2,x,117.3*,-5.5,-3.5,22.6
CC(=O)Nc1ccc(C(C)=NNC(=O)C2CCCC2)cc1,x,x,-1.9,x,x,-1.0
O=C(CC1S/C(=N/N=C/c2cccs2)NC1=O)Nc1ccc(Cl)cc1 (centres undefined),x,2.7,-2.7,-44.7,-1.9,30.7*
O=C(/C=C/c1ccco1)NC(=S)Nc1ccccc1N1CCOCC1,0.7,1.4,-1.7,-0.2,-4.3,45.6*
CCOC(=O)C(=O)NC1CC=CCC1c1ccc2c(c1)OCO2 (centres undefined),x,x,-2.9,x,x,-2.6
COc1ccc(-c2nc(C#N)c(NCCN(C)C)o2)cc1,2.0,-0.6,123.2*,3.1,1.2,10.9
CCOC(=O)N1CCN(C(=O)Nc2ccc3nccnc3c2)CC1,-3.7,-0.6,4.7,-6.5,-5.7,14.7
Cc1ccc(/C(O)=C2/C(=O)C(=O)N(Cc3cccnc3)C2c2ccccn2)cc1 (centres undefined),0.8,x,3.2,2.2,-10.6,38.5*
CCCn1c2c(c(O)c(C(=O)NC)c1=O)CCCC2,0.6,-2.6,1.8,10.4,-2.1,-3.8
CN(C)CCCNc1oc(-c2ccc(Cl)cc2)nc1C#N,-0.8,2.2,172.7*,2.8,50.6,17.1
COc1ccc2ccc(OC)c(/C=N/NC(=O)c3cc4ccccc4o3)c2c1,x,x,4.0,x,x,31.6*
COc1ccc(OC(C)c2ccc(C#N)c(=O)[nH]2)cc1 (centres undefined),1.3,-2.3,4.0,6.5,6.0,9.8
COC(=O)[C@H](Cc1ccccc1)NC(=O)N1CCCCC1C (some centres undefined),2.4,4.7,-0.2,3.0,5.6,0.6
CC(=C\C(=O)O)/C(=C\c1cccc2ccccc12)C(=O)O,2.3,-0.9,2.5,7.1,16.7,31.2*
Cc1cc(=O)oc2cc(OCC(=O)N3CCN(c4ccccc4)CC3)ccc12,1.5,x,13.4,3.1,-2.5,12.7
